Test results from PubChem BioAssay (EPA / NIEHS).
Records with an inconclusive call do not appear. A structure can be active in one record and inactive in another. Calls of active or inactive are those of the source. Rule for the calls, unless noted: active = hit-call score of the fitted dose curve at least 0.9, where 1 is the maximum; inconclusive = response in the unintended direction; inactive = score below 0.9.

What was measured:
[1] = read-out: UDP glucuronosyltransferase (UGT1A6), UGT1A6 (gene 54578); test: LTEA_HepaRG_UGT1A6: Life Technologies and Expression Analysis (LTEA) Assay for UDP glucuronosyltransferase (UGT1A6) using HepaRG (AID 2283539; active = hit-call score of the fitted dose curve at least 0.9, where 1 is the maximum; inactive = score below 0.9); conditions: mRNA level, 48 h; actives raise or lower the signal
Method in brief: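 Endpoint is UGT1A6 transcript induction or loss in a human liver cell line, quantified by TaqMan qRT-PCR 48 h after dosing. Concentrations ran from 100 uM downward in half-log steps in 0.5% DMSO; activity was fitted in both directions versus vehicle.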

[2] = LTEA_HepaRG_LDH_cytotoxicity: Cytotoxicity Assessment in the Life Technologies and Expression Analysis (LTEA) Assay (AID 2283563);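 for AC50: LDH activity released into spent culture medium as a marker of cell death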
Method in brief: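 Human HepaRG hepatic cells are treated with test chemicals for 48 h at up to 100 uM in 0.5% DMSO. Cytotoxicity is scored from medium LDH against the vehicle control.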

[3] = Tanguay_ZF_120hpf_MORT_legacy: (Legacy) Oregon State University Tanguay Lab 120 Hour Post-fertilization zebrafish Assay for Mortality (AID 2283633);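 for AC50: fitted as increase in binary mortality versus DMSO negative control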
Method in brief: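 Mortality endpoint from a multiplexed whole-embryo zebrafish screen. Dechorionated wild-type embryos received compound at 6 hpf and remained under static exposure at 28C until 120 hpf, with death noted as a present/absent call.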

[4] = Tanguay_ZF_120hpf_YSE_legacy: (Legacy) Oregon State University Tanguay Lab 120 Hour Post-fertilization zebrafish Assay for Yolk Sac Edema (AID 2283634);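 for AC50: actives raise the incidence of yolk sac edema above the DMSO baseline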
Method in brief: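 Readout: presence or absence of yolk sac edema at 120 hpf, fitted upward against DMSO controls. Exposure ran statically from 6 hpf in dechorionated embryos kept at 28C.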

[5] = Tanguay_ZF_120hpf_AXIS_legacy: (Legacy) Oregon State University Tanguay Lab 120 Hour Post-fertilization zebrafish Assay for Body Axis Malformation (AID 2283635);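 for AC50: potency for an increased fraction of larvae scored with body axis malformation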
Method in brief: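 Static 6–120 hpf chemical exposure of dechorionated wild-type 5D zebrafish, one per well at 28C; morphology endpoint scored binary at 120 hpf relative to DMSO control.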

[6] = Tanguay_ZF_120hpf_EYE_legacy: (Legacy) Oregon State University Tanguay Lab 120 Hour Post-fertilization zebrafish Assay for Eye Malformation (AID 2283636)
Method in brief: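 Read-out is binary presence or absence of eye malformation, scored by brightfield microscopy at 120 hpf. Single larvae were exposed from 6 hpf in embryo medium containing 0.64% DMSO, with DMSO as baseline.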

[7] = Tanguay_ZF_120hpf_SNOU_legacy: (Legacy) Oregon State University Tanguay Lab 120 Hour Post-fertilization zebrafish Assay for Snout Malformation (AID 2283637)
Method in brief: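 Snout malformation read as a yes/no call on brightfield images of 120 hpf larvae (Tropical 5D strain). Static exposure began at 6 hpf on dechorionated embryos in 0.64% DMSO, with gain of signal analysed versus DMSO controls.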

[8] = Tanguay_ZF_120hpf_OTIC_legacy: (Legacy) Oregon State University Tanguay Lab 120 Hour Post-fertilization zebrafish Assay for Otic Vesicle Malformation (AID 2283639)
Method in brief: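 Tropical 5D wild-type zebrafish embryos statically exposed in 0.64% DMSO at 28C until 120 hpf; 5uM trimethyltin chloride as positive control. Otic vesicle malformation scored present/absent by brightfield; dead embryos not scored; gain fitted versus DMSO.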

[9] = Tanguay_ZF_120hpf_PE_legacy: (Legacy) Oregon State University Tanguay Lab 120 Hour Post-fertilization zebrafish Assay for Pericardial Edema (AID 2283640);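 for AC50: potency for increased incidence of pericardial edema versus DMSO baseline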
Method in brief: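 Read-out is the presence or absence of pericardial edema at 120 hpf under brightfield, with gain of signal fitted against DMSO controls. Larvae (5D wild-type) were statically exposed at 28C with 0.64% final DMSO.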

[10] = Tanguay_ZF_120hpf_BRAI_legacy: (Legacy) Oregon State University Tanguay Lab 120 Hour Post-fertilization zebrafish Assay for Brain Malformation (AID 2283641)
Method in brief: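 Brain malformation in Tropical 5D zebrafish was recorded as a binary endpoint after static compound exposure from early development to 120 hpf at 28C. Activity was analysed against DMSO as negative control.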

[11] = ATG_XTT_Cytotoxicity: Cytotoxicity Assessment in the Attagene TRANS-FACTORIAL HepG2 Assay (AID 2283584)
Method in brief: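 Transfect HepG2 with GAL4-UAS reporter units, dose compound, incubate 24 h, then measure viable cell number by XTT. Fit concentration response against DMSO baseline.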

[12] = TOX21_p53_BLA_p2_viability: Viability Assessment in the Tox21 HCT-116 p53 Agonism Beta-lactamase Assay, Phase 2 (AID 2283591);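 note: actives lower the ATP signal meaning cytotoxicity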
Method in brief: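 Cytotoxicity readout: CellTiter-Glo ATP luminescence, 30 min at room temperature, after the beta-lactamase read. Cells were HCT116 exposed 16 h at 37C to compounds pin-transferred at 217-fold dilution from DMSO stocks.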

[13] = target: Cellular tumor antigen p53 (Homo sapiens) (UniProt P04637); test: TOX21_p53_BLA_p2_ratio: Tox21 HCT-116 p53 Agonism Beta-lactamase Assay, Ratio, Phase 2 (AID 2283592)
Method in brief: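 An inducible beta-lactamase reporter in HCT116 cells signals p53 pathway activation. After 16 h chemical exposure at 37C, cells load CCF4-AM substrate for 2 h at room temperature; activity is the cleaved/uncleaved emission ratio relative to DMSO.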

[14] = target: Cellular tumor antigen p53 (Homo sapiens) (UniProt P04637); test: TOX21_p53_BLA_p3_ratio: Tox21 HCT-116 p53 Agonism Beta-lactamase Assay, Ratio, Phase 3 (AID 2283596)
Method in brief: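 HCT116 p53-bla cells (4000/well) given compound in DMSO (217-fold dilution) after 5 h, incubated 16 h at 37C. CCF4-AM substrate 2 h at room temperature; 460/530 nm emission ratio, gain fitted against DMSO.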

[15] = TOX21_p53_BLA_p4_viability: Viability Assessment in the Tox21 HCT-116 p53 Agonism Beta-lactamase Assay, Phase 4 (AID 2283597);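 note: hits lower the luminescence signal meaning cytotoxicity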
Method in brief: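 Compound exposure of HCT116 cells lasts 16 h at 37C, 5% CO2, with DMSO stocks diluted 217-fold. Cellular ATP is then quantified by CellTiter-Glo luminescence after 30 min at room temperature.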

[16] = target: Cellular tumor antigen p53 (Homo sapiens) (UniProt P04637); test: TOX21_p53_BLA_p5_ratio: Tox21 HCT-116 p53 Agonism Beta-lactamase Assay, Ratio, Phase 5 (AID 2283599)
Method in brief: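 Beta-lactamase reporter ratio (blue 460 nm over green 530 nm, 405 nm excitation) after 2 h CCF4-AM loading, in HCT-116 cells exposed 16 h at 37 C to compounds pinned at 217-fold dilution. Increases relative to DMSO baseline scored.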

[17] = target: Cellular tumor antigen p53 (Homo sapiens) (UniProt P04637); test: TOX21_p53_BLA_p4_ratio: Tox21 HCT-116 p53 Agonism Beta-lactamase Assay, Ratio, Phase 4 (AID 2283601)
Method in brief: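 Signal is the blue/green (460nm/530nm) ratio of cleaved versus uncleaved CCF4-AM substrate, read after 2 h substrate loading. Cells were HCT116 carrying the p53-responsive beta-lactamase reporter, dosed 16 h at 37C, 5% CO2; CellTiter-Glo measured in parallel.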

[18] = TOX21_p53_BLA_p5_viability: Viability Assessment in the Tox21 HCT-116 p53 Agonism Beta-lactamase Assay, Phase 5 (AID 2283600)
Method in brief: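 Counter-readout for cytotoxicity: ATP-dependent luminescence from CellTiter-Glo, read in the beta-lactamase wells after 30 min at RT, following a 16 h compound exposure at 37C.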

[19] = Tanguay_ZF_120hpf_JAW_legacy: (Legacy) Oregon State University Tanguay Lab 120 Hour Post-fertilization zebrafish Assay for Jaw Malformation (AID 2283638)
Method in brief: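 Static waterborne exposure of dechorionated wild-type (Tropical 5D) zebrafish from 6 to 120 hpf at 28C, 0.64% DMSO vehicle; 5uM trimethyltin chloride served as positive control. Jaw morphology recorded as binary at 120 hpf.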

Measured: AC50

Chain of Cellular tumor antigen p53 (Homo sapiens) (P04637 whole entry, looked up): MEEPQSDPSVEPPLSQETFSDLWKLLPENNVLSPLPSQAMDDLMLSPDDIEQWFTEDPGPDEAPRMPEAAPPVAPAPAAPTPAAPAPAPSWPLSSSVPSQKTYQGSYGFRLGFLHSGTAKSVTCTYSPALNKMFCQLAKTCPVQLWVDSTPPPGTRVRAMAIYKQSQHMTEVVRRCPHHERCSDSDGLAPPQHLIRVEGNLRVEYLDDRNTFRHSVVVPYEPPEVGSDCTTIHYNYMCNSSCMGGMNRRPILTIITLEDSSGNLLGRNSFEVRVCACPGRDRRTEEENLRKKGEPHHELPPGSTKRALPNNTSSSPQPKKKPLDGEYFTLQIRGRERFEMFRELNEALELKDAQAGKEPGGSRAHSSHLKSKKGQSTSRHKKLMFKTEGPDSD

CCCOc1ccc(S(=O)(=O)N2CCN(CC)CC2)cc1-c1nc2c(CC)n(Cc3ccccn3)nc2c(=O)[nH]1
inactive: [1] | [2] | [3] | [4] | [5] | [6] | [7] | [8] | [9] | [10]

Cc1ncc([C@@H](CCCCCCc2ccc3c(n2)NCCC3)CC(=O)O)cn1
inactive: [1] | [2] | [3] | [4] | [5] | [6] | [7] | [8] | [9] | [10]

CCCCCOC(C)=O
inactive: [1] | [11] | [3] | [4] | [5] | [6] | [7] | [8] | [10]

O=C(O)c1cccc(C[C@@H]2COc3ccc(OCc4nc5cc(F)ccc5s4)cc3[C@@H]2O)c1
active: [2] 75.6 µM | [3] 26 µM | [4] 5.39 µM | [5] 5.78 µM | [7] 3.99 µM
not listed: [9] | [11] | [18] | [19]
inactive: all other assays above

CCOC(N)=O
active: [14] 88.1 µM
inactive: [1] | [2] | [12] | [13] | [14] | [15] | [16] | [18] | [17] | [3] | [4] | [5] | [6] | [7] | [8] | [10]

c1ccc2ncccc2c1
not listed: [9] | [11] | [19]
inactive: all other assays above

O=C(O)CO
inactive: [11]

COCc1nnc(-c2ccc[n+]([O-])c2)n1-c1c(Cl)c(Cl)cc2[nH]c(=O)c(=O)[nH]c12
inactive: [1] | [2] | [3] | [4] | [6] | [7] | [8]

CC(=O)c1ccccc1
not listed: [9] | [11]
inactive: all other assays above

OCc1c[nH]c2ccccc12
inactive: [11] | [12] | [14] | [15] | [16] | [18]
active: [13] 86.5 µM | [17] 78.9 µM

COc1cc2c(c(OC)c1OC)-c1ccc(OC)c(=O)cc1[C@@H](NC(C)=O)CC2
inactive: [2] | [11] | [3] | [5] | [6] | [7] | [19]
active: [1] 0.237 µM | [4] 27.1 µM | [8] 25 µM | [9] 26.2 µM

CC[C@H](C)C(=O)O[C@H]1C[C@H](O)C=C2C=C[C@H](C)[C@H](CC[C@@H](O)C[C@@H](O)CC(=O)O)[C@H]21
inactive: [1] | [2] | [11] | [4] | [5] | [6] | [7] | [8] | [9] | [10]

OC[C@H]1O[C@@](CO)(O[C@H]2O[C@H](CO)[C@@H](O)[C@H](O)[C@H]2O)[C@@H](O)[C@@H]1O
not listed: [12] | [13] | [14] | [15] | [16] | [17] | [18] | [19]
inactive: all other assays above

O=C(O)c1cccc(C(=O)O)c1
not listed: [10] | [12] | [13] | [14] | [15] | [16] | [17] | [18]
inactive: all other assays above

c1ccc2c(c1)-c1cccc3c1c-2cc1ccccc13
inactive: [1] | [2] | [11] | [3] | [4] | [6] | [7] | [8] | [10]

Nc1ccn([C@@H]2O[C@H](CO)[C@@H](O)[C@@H]2O)c(=O)n1
not listed: [9] | [12] | [13] | [14] | [15] | [16] | [17] | [18]
inactive: all other assays above

CCCCOC(=O)c1ccccc1
not listed: [10] | [11] | [12] | [15] | [16] | [19]
inactive: all other assays above

C[C@@H](Oc1ccc(CNC(=O)c2cccnc2Oc2ccc3c(c2)OCO3)c(F)c1)C(=O)O
inactive: [1] | [2] | [3] | [4] | [5] | [6] | [7] | [8] | [9] | [10]

S=P(N1CC1)(N1CC1)N1CC1
active: [14] 48.8 µM
inactive: [11] | [12] | [13] | [14] | [15] | [16] | [18] | [17]

CCN(CC)C(=S)SSC(=S)N(CC)CC
inactive: [1] | [2] | [11] | [3] | [8] | [10]
active: [4] 0.425 µM | [5] 0.36 µM | [6] 1.4 µM | [7] 1.4 µM

O=S(=O)(O)c1ccc(N=Nc2c(O)ccc3cc(S(=O)(=O)O)ccc23)cc1
inactive: [1] | [2] | [3] | [4] | [5] | [6] | [7] | [8] | [10]
